Measured values reported in PubChem BioAssay (NCI).
This is part of a sample that, as a whole, favours compounds with a hit. Of some 83,000 tested, about 20% had one in any assay.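 Results are percent growth after 48 hours of single-concentration exposure. 100 means growth as in untreated cells, lower positive values show inhibition; negative values down to -100 show cell death.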 Values without a mark were called inactive. Active and inactive are the calls of the source. How the source made its calls: active means growth percent below 10; inactive means the rest.

test system: HL-60(TB) leukemia; assay: NCI-60 one-dose screen, 48 h (100 = growth as untreated, 0 = no growth, -100 = all killed); conditions: 10 µM unless noted

| SMILES | growth |
| --- | --- |
| O=C(NCCOCCOCCNc1cccc2c1C(=O)N(C1CCCNC1=O)C2=O)c1cc2c(o1)C(=O)c1ccccc1C2=O (centres undefined) | -1.81% (active) |
| c1ccc(Nc2nc(Nc3ccccc3)nc(Nc3ccccc3)n2)cc1 | 63.8% |
| Nc1nc2ncc(CNc3ccc(C(=O)N[C@@H](CCc4nn[nH]n4)C(=O)O)cc3)nc2c(=O)[nH]1 | 109% |
| CC(=O)N1N=C(c2ccc(Nc3nc(Nc4ccc(F)cc4)nc(Nc4ccc(F)cc4)n3)cc2)CC1c1ccccc1 (centres undefined) | 83% |
| Cc1cc(N/N=C/c2nc(-c3ccc(Cl)cc3)oc2C)c2cc(Cl)ccc2n1 | 8.08% (active) |
| COc1ccc(C/C(C)=C(\c2ccc(Cl)cc2)c2ccc(OCCN3CCCC3)cc2)cc1 | 76.9% |
| COc1ccc2nc(-c3c(-c4ccccc4)nc4ncccn34)[nH]c2c1 | 98% |
| COc1cc(Cl)cc(-c2nn(C(=O)NS(=O)(=O)c3ccccc3)cc2-c2ccncc2)c1 | 94.3% |
| CCCc1n(Cc2ccc3ccccc3c2)cc[n+]1Cc1ccc2ccccc2c1 | -53.1% (active) |
| O=C1O[C@@H](c2ccccc2Cl)[C@@H]2c3cc4c(cc3CCN12)OCO4 | 92.1% |
| Cc1cccc(-c2nc(Nc3ccc4ncsc4c3)c3ccccc3n2)n1 | 62.5% |
| Cc1nc(N)nc(N[C@@H](C)c2nc3cccc(NCc4ccc(C(=O)NO)cc4)c3c(=O)n2-c2ccccc2)n1 | 43.1% |
| COc1cc(/C=C/C(=O)c2cc(-c3ccc(F)cc3)ccc2O)cc(OC)c1OC | 39.5% |
| O=C1/C(=C/c2cccc3cnccc23)Cc2cc(F)ccc21 | 105% |
| Nc1ccc(Br)cc1C(F)(F)F | 90.2% |
| COC(=O)[C@]12CC[C@@H](C)[C@H](C)[C@@H]1C1=CC[C@@H]3[C@@]4(C)C(C=O)=C[C@@](C)(COC(=O)c5ccco5)[C@@H]4[C@H](O)C[C@@]3(C)[C@]1(C)CC2 | -21.9% (active) |
| NCC(=O)NS(=O)(=O)OC[C@H]1O[C@@H](n2cnc3c(N)ncnc32)[C@H](O)[C@@H]1O | -9.28% (active) |
| CC(C)(C)c1[nH]nc2c1C(c1cc3ccccc3[nH]c1=O)Nc1cc(C(=O)OCc3ccccc3)ccc1N2 (centres undefined) | 54.5% |
| ClCc1cccc(CSc2ncnc3c2ncn3Cc2cccc(CCl)c2)c1 | 23.7% |
| O=C(Nc1cnc(Nc2ccc(N3CCOCC3)nc2)nc1Oc1ccc(C(F)(F)F)cc1)c1ccncc1 | 98.6% |

| SMILES | growth |
| --- | --- |
| C=C(C)[C@@H]1CC[C@]2(C=NCCCNCCCCNCCCN)CC[C@]3(C)[C@H](CC[C@@H]4[C@@]5(C)CCCNC(C)(C)[C@@H]5CC[C@]43C)[C@@H]12 | 89.6% |
| ClCC#CCSc1ncnc2c1ncn2CC#CCCl | 8.79% (active) |
| Cc1cc(C(C)(CC(C)C)c2ccc(O)c(C)c2)ccc1O | 106% |
| CCCCCCCCCCCCCCCC[n+]1cccc(C#N)c1 | 30.4% |
| N#Cc1ccc(O)c(C2=NCC(c3cccc(Oc4ccccc4)c3)O2)c1 (centres undefined) | -8.73% (active) |
| O=c1c2cc(F)cc(Cl)c2sc2c(NCCCNCCO)nc3ccccc3c12 | 77.1% |
| O=C(Nc1ccc(-n2cc(-c3ccncc3)c(-c3ccc(Cl)c(O)c3)n2)cc1)N1CCOCC1 | 108% |
| CN(C)/C(N)=N/N=C(\c1ccccc1)c1ccccn1 | 98.5% |
| COc1ccc(-c2ccc(-c3ccc(C(=N)N)cn3)s2)cc1 | -37.1% (active) |
| ClC1C2CC(c3ccccc32)C1Cl (centres undefined) | 131% |
| N#CC1=C(N)Oc2c(ccc3ccccc23)C1c1ccccc1 (centres undefined) | -22.3% (active) |
| N#CC(C#N)=C(C#N)c1c[nH]c2ccccc12 | 72.9% |
| CCCCCN1C=C/C(=C\C(=O)n2ccc3ccccc32)c2ccccc21 | 103% |
| Cc1c(C)c2c(c(C)c1NC(=O)/C=C\C(=O)O)CCC(C)(CCCC(C)CCCC(C)CCCC(C)C)O2 (centres undefined) | 37.3% |
| O=C(Nc1nc(-c2ccccc2)nc2c1sc(=S)n2-c1ccccc1)C(F)(F)F | 94.5% |
| CCCCCCCCCCN1CCC(N2CCCCC2)CC1 | -57.7% (active) |
| O=C(/C=C/c1ccccc1)Nc1ncc(Cc2ccccc2)s1 | -45.3% (active) |
| Cc1ccccc1OC(=O)c1cccc(Cl)c1 | 60.4% |
| COC(=O)/C(CCC=C(C)C)=C1\[C@@H](OC(C)=O)C[C@@]2(C)[C@H]1C/C(=N/O)[C@H]1[C@@]3(C)CC/C(=N\O)[C@@H](C)[C@@H]3CC[C@@]12C | 89.3% |
